Where “and” joins values, the source holds several entries; their conditions need not be identical. Equal entries are not always repeated. Results filed as inconclusive are left out. A call without a number means that no potency is given here. A structure can be active in one record and inactive in another. Calls of active or inactive are those of the source. The call rests on the fitted dose curve; in most records, active means well fitted curve in the direction sought with a large enough effect in the repeat runs; inconclusive means weak or mixed curves; inactive means no such curve, though single readings can be large; an effect the other way counts as inactive or inconclusive.
Tests used:
[1] = A CellTox Green Cytotoxicity Assay to monitor cytotoxicity in HEK293 cells - 32 hour (AID 1224881); further: nearly all actives have a fitted effect of over 40% in size; further: potency means the concentration at half of the fitted maximal effect
Summary of the method: (§1)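 Fluorescence from a DNA-binding dye excluded by viable cells was measured repeatedly in the same HEK293 wells (600 cells/well) during continuous compound exposure at 37 C. Each assay gives one read point: 0, 8, 16, 24, 32 or 40 h.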

[2] = A CellTox Green Cytotoxicity Assay to monitor cytotoxicity in HepG2 cells - 0 hour (AID 1224882); further: nearly all actives have a fitted effect of over 35% in size; further: potency means the concentration at half of the fitted maximal effect
Summary of the method: (§2)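 Real-time cytotoxicity: fluorescence of a cell-impermeant cyanine dye binding DNA of dead HepG2 cells, measured repeatedly (0–40 h) during compound exposure at 37 C. Cells seeded 600/well with reagent, dosed after 5 h.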

[3] = A CellTox Green Cytotoxicity Assay to monitor cytotoxicity in HepG2 cells - 32 hour (AID 1224883); further: nearly all actives have a fitted effect of over 50% in size; further: potency means the concentration at half of the fitted maximal effect
Summary of the method: as §2

[4] = A CellTox Green Cytotoxicity Assay to monitor cytotoxicity in HEK293 cells - 8 hour (AID 1224884); further: nearly all actives have a fitted effect of over 35% in size; further: potency means the concentration at half of the fitted maximal effect
Summary of the method: as §1

[5] = qHTS RealTime-Glo MT Cell Viability Assay in HepG2 cells - 16 hour (AID 1224885); further: nearly all actives have a fitted effect of over 50% in size; further: potency means the concentration at half of the fitted maximal effect
Summary of the method: (§3)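 Cells + NanoLuc/prosubstrate dispensed (600 cells/well) → 5 h at 37 C/5% CO2 → compounds in DMSO transferred → 40 h incubation at 37 C, luminescence read at 0, 8, 16, 24, 32, 40 h.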

[6] = qHTS RealTime-Glo MT Cell Viability Assay in HEK293 cells - 24 hour (AID 1224886); further: nearly all actives have a fitted effect of over 50% in size; further: potency means the concentration at half of the fitted maximal effect
Summary of the method: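 Tox21 10K qHTS, HEK293, 600 cells/well, RealTime-Glo reagent co-dispensed with cells; 5 h preincubation, compound by pintool, 37 C, luminescence at 0–40 h.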

[7] = qHTS RealTime-Glo MT Cell Viability Assay in HEK293 cells - 8 hour (AID 1224887); further: nearly all actives have a fitted effect of over 50% in size; further: potency means the concentration at half of the fitted maximal effect
Summary of the method: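 Luminescence, which tracks viable cell number through reduction of the prosubstrate to a NanoLuc substrate, was read over continuous 37 C culture. Cells (600/well) were premixed with reagent and rested 5 h before 23 nL of compound in DMSO was pinned.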

[8] = A CellTox Green Cytotoxicity Assay to monitor cytotoxicity in HEK293 cells - 16 hour (AID 1224888); further: nearly all actives have a fitted effect of over 35% in size
Summary of the method: as §1

[9] = qHTS RealTime-Glo MT Cell Viability Assay in HepG2 cells - 0 hour (AID 1224889); further: nearly all actives have a fitted effect of over 50% in size
Summary of the method: as §3

[10] = A CellTox Green Cytotoxicity Assay to monitor cytotoxicity in HepG2 cells - 8 hour (AID 1224890); further: nearly all actives have a fitted effect of over 45% in size; further: potency means the concentration at half of the fitted maximal effect
Summary of the method: as §2

Row | Structure (SMILES) | Potency [1] | Potency [2] | Potency [3] | Potency [4] | Potency [5] | Potency [6] | Potency [7] | Potency [8] | outcome [9] | Potency [10]
1 | CN1C[C@H](C(=O)N[C@]2(C)O[C@@]3(O)[C@@H]4CCCN4C(=O)[C@H](Cc4ccccc4)N3C2=O)C=C2c3cccc4[nH]cc(c34)C[C@H]21 | inactive | inactive | inactive | inactive | 19.6 µM (active) | inactive | inactive | inactive | inactive | inactive
2 | COc1ccc2c(c1OC)C(=O)O[C@H]2[C@@H]1c2cc3c(cc2CCN1C)OCO3 | inactive | inactive | inactive | inactive | inactive | inactive | inactive | inactive | inactive | inactive
3 | OC[P+](CO)(CO)CO | inactive | inactive | inactive | inactive | inactive | inactive | inactive | inactive | inactive | inactive
4 | CCOP(=O)(SC(C)CC)N1CCSC1=O (configuration not stated) | inactive | inactive | inactive | inactive | inactive | inactive | inactive | inactive | inactive | inactive
5 | CC(C)(C#N)C(C)(C)C#N | inactive | inactive | inactive | inactive | inactive | inactive | inactive | inactive | inactive | inactive
6 | COC(=O)C1(O)c2ccccc2-c2ccccc21 | inactive | inactive | inactive | inactive | inactive | inactive | inactive | inactive | inactive | inactive
7 | C=CCc1ccccc1O | inactive | inactive | inactive | inactive | inactive | inactive | inactive | inactive | inactive | inactive
8 | C[C@@H]1C[C@@H]([C@H](O)CC2CC(=O)NC(=O)C2)C(=O)[C@@H](C)C1 | inactive | inactive | inactive | inactive | inactive | 434 nM (active) and 245 nM (active) and 169 nM (active) | inactive | inactive | inactive | inactive
9 | CCCCCCCCCCCCCCCl | inactive | inactive | inactive | inactive | inactive | inactive | inactive | inactive | inactive | inactive
10 | C1CS1 | inactive | inactive | inactive | inactive | inactive | inactive | inactive | inactive | inactive | inactive
11 | CCC1CCC(=O)O1 (configuration not stated) | inactive | inactive | inactive | inactive | inactive | inactive | inactive | inactive | inactive | inactive
12 | COc1cc(CC#N)cc(OC)c1OC | inactive | inactive | inactive | inactive | inactive | inactive | inactive | inactive | inactive | inactive
13 | COCc1cnc(C2=NC(C)(C(C)C)C(=O)N2)c(C(=O)O)c1 (configuration not stated) | inactive | inactive | inactive | inactive | inactive | inactive | inactive | inactive | inactive | inactive
14 | N#CC1(N=NC2(C#N)CCCCC2)CCCCC1 | inactive | inactive | inactive | inactive | inactive | inactive | inactive | inactive | inactive | inactive
15 | c1ccc2sc(SNC3CCCCC3)nc2c1 | inactive | inactive | inactive | inactive | inactive | inactive | inactive | inactive | inactive | inactive
16 | Cc1nnc(-c2ccccc2)c(=O)n1N | inactive | inactive | inactive | inactive | inactive | inactive | inactive | inactive | inactive | inactive
17 | O=C(O)C(O)C(O)C(=O)O (configuration not stated) | inactive | inactive | inactive | inactive | inactive | inactive | inactive | inactive | inactive | inactive
18 | CCOP(=S)(OCC)SCSc1cc(Cl)ccc1Cl | inactive | inactive | inactive | inactive | inactive | inactive | inactive | inactive | inactive | inactive
19 | C[C@]12C=CC3=C4CCC(=O)C=C4CC[C@H]3[C@@H]1CC[C@@H]2O | inactive | inactive | inactive | inactive | inactive | inactive | inactive | inactive | inactive | inactive
20 | CC[N+]1(CCOC(=O)C(O)(c2ccccc2)c2ccccc2)CCCCC1 | inactive | inactive | inactive | inactive | inactive | inactive | inactive | inactive | inactive | inactive
21 | CCCSP(=S)(OCC)Oc1ccc(SC)cc1 (configuration not stated) | inactive | inactive | inactive | inactive | inactive | inactive | inactive | inactive | inactive | inactive
22 | NNCCO | inactive | inactive | inactive | inactive | inactive | inactive | inactive | inactive | inactive | inactive
23 | CCN(C(C)=O)c1cccc(-c2ccnc3c(C#N)cnn23)c1 | inactive | inactive | inactive | inactive | inactive | inactive | inactive | inactive | inactive | inactive
24 | CCCC[N+]1(C)[C@@H]2CC(OC(=O)[C@H](CO)c3ccccc3)C[C@H]1[C@@H]1O[C@@H]12 (some centres not stated) | inactive | inactive | inactive | inactive | inactive | inactive | inactive | inactive | inactive | inactive
25 | NCCc1cc(O)c(O)cc1O | inactive | inactive | inactive | inactive | inactive | inactive | inactive | inactive | inactive | inactive

Row | Structure (SMILES) | Potency [1] | Potency [2] | Potency [3] | Potency [4] | Potency [5] | Potency [6] | Potency [7] | Potency [8] | outcome [9] | Potency [10]
26 | CCC[N+](CCC)(CCC)CCC | inactive | inactive | inactive | inactive | inactive | inactive | inactive | inactive | inactive | inactive
27 | CCCCC#N | inactive | inactive | inactive | inactive | inactive | inactive | inactive | inactive | inactive | inactive
28 | Cc1nc(N(C)C)nc(OC(=O)N(C)C)c1C | inactive | inactive | inactive | inactive | inactive | inactive | inactive | inactive | inactive | inactive
29 | CC(Oc1cccc(Cl)c1)C(=O)O (configuration not stated) | inactive | inactive | inactive | inactive | inactive | inactive | inactive | inactive | inactive | inactive
30 | O=C(Cc1ccccc1)OCCc1ccccc1 | inactive | inactive | inactive | inactive | inactive | inactive | inactive | inactive | inactive | inactive
31 | CCC(C)(C)O | inactive | inactive | inactive | inactive | inactive | inactive | inactive | inactive | inactive | inactive
32 | C=C(C)C(=O)OCCCCOC(=O)C(=C)C | inactive | inactive | inactive | inactive | inactive | inactive | inactive |  | inactive | inactive
33 | N#CC(C#N)=Cc1ccc(O)c(O)c1 | inactive | 23.9 µM (active) | inactive | inactive | inactive | inactive | inactive |  | inactive | inactive
34 | CC(C)(C)NCC(O)c1ccccc1Cl (configuration not stated) | inactive | inactive | inactive | inactive | inactive | inactive | inactive |  | inactive | inactive
35 | CC(C)C1(C)N=C(c2ncccc2C(=O)O)NC1=O (configuration not stated) | inactive | inactive | inactive | inactive | inactive | inactive | inactive | inactive | inactive | inactive
36 | C[N+](C)(C)CC1CO1 (configuration not stated) | inactive | inactive | inactive | inactive | inactive | inactive | inactive |  | inactive | inactive
37 | CCOP(=S)(S)OCC | inactive | inactive | inactive | inactive | inactive | inactive | inactive |  | inactive | inactive
38 | ClCc1ccccc1Cl | inactive | inactive | inactive | inactive | inactive | inactive | inactive |  | inactive | inactive
39 | CC(O)CN1CCN(CC(=O)[O-])CCN(CC(=O)[O-])CCN(CC(=O)[O-])CC1.[Gd+3] (configuration not stated) | inactive | inactive | inactive | inactive | inactive | inactive | inactive | inactive | inactive | inactive
40 | C=CCOCC1CO1 (configuration not stated) | inactive | inactive | inactive | inactive | inactive | inactive | inactive |  | inactive | inactive
41 | CCCCC1C(=O)NC(=O)N(C2CCCCC2)C1=O (configuration not stated) | inactive | inactive | inactive | inactive | inactive | inactive | inactive |  | inactive | inactive
42 | O=C(NCNC(=O)NC1C(=O)NC(=O)N1CO)NC1C(=O)NC(=O)N1CO (configuration not stated) | inactive | inactive | inactive | inactive | inactive | inactive | inactive | inactive | inactive | inactive
43 | Nc1ccccc1C(=O)OCCc1ccccc1 | 21.9 µM (active) | inactive | 21.9 µM (active) | inactive and 34.7 µM (active) | inactive | 21.9 µM (active) | 21.9 µM (active) |  | inactive | inactive and 24.5 µM (active)
44 | c1ccc2c(c1)-c1cccc3cccc-2c13 | inactive | inactive | inactive | inactive | inactive | inactive | inactive | inactive | inactive | inactive
45 | CC[N+]1(C)CCCC(OC(=O)C(O)(c2ccccc2)c2ccccc2)C1 (configuration not stated) | inactive | inactive | inactive | inactive | inactive | inactive | inactive |  | inactive | inactive
46 | O=C(O)c1ccc(=O)[nH]c1 | inactive | inactive | inactive | inactive | inactive | inactive | inactive |  | inactive | inactive
47 | COc1ccccc1N1CCNCC1 | inactive | inactive | inactive | inactive | inactive | inactive | inactive |  | inactive | inactive
48 | NP(N)(=O)NC(=O)c1ccc(F)cc1 | inactive | inactive | inactive | inactive | inactive | inactive | inactive | inactive | inactive | inactive
49 | CC(C)(C)CC(C)(C)c1ccc(O)cc1 | 12.3 µM (active) and 19 µM (active) | inactive | 27.5 µM (active) and 15.1 µM (active) | 15.5 µM (active) and 12 µM (active) | 34.7 µM (active) | inactive | 34.7 µM (active) |  | inactive | 17.4 µM (active) and 10.7 µM (active)
